We go through 19 molecules from PubChem BioAssay.

Results filed as inconclusive are left out. Active and inactive are the calls of the source. Unless noted, no rule for the calls is given here.

The nature of experiment [1]: circadian clock period modulators, cell-based, LOPAC library, luminescence reporter (AID 2774).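 Also: values are relative to mean of DMSO wells on each plate.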 Particulars: circadian reporter cells, at 7 µM, actives lie on both sides.
The subject of experiment [2] is Hepatitis C virus NS3 helicase. As to the kind of experiment: HCV NS3 helicase inhibitors, primary screen, biochemical, fluorescence polarization, LOPAC1280 library (AID 687035; in the data active = inhibition above about 37%). Particulars: Purified HCV NS3 helicase, Cy5-dT15 ssDNA binding fluorescence polarization; stronger effect = higher value; concentration not given here.
Experiment [3] in a line: Cy5 fluorescence quenching or enhancement artefacts, artefact control for HCV NS3 helicase inhibitor project, biochemical, LOPAC1280 (AID 687037). Particulars: Cy5-DNA-NS3h complex fluorescence interference counterscreen. In general terms: A counterscreen serves to expose hits that act by an unwanted route or on another target.
Experiment [4] can be described thus: sensitizers of A549 cells to miR-34 induction, primary screen, imaging, A549 dox-inducible miR-34, nuclei and caspase counts (AID 1347080;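 active = compounds whose cell count with miR-34 switched on is under 0.7 times the count with it off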). Particulars: A549 miR-34 inducible, Hoechst nuclei count, 48 h.
The nature of experiment [5]: phospholipid biosynthesis inhibitors in animal cells, primary screen, cell-based, LOPAC library, screen 4 (AID 1347384). Particulars: phospholipid biosynthesis inhibition screen, at 10 µM.
Experiment [6] in a line: viability rescue of complex I mutant cybrids, primary screen, cell-based, galactose medium, ATP luminescence (AID 1645843;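 active = z-score of at least 1.8 in each of two replicates, scored against plate mean and spread of sample wells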;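 also: positive z means more ATP and so rescue of galactose-driven cybrid death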). The settings on record: complex I mutant cybrid cells, 72 h, stronger effect = higher value.
Experiment [7] in a line: liver-stage malaria parasite growth inhibition, primary screen, cell-based, HepG2, luciferase luminescence, HepG2 viability (AID 624349; in the data active = parasite load remaining mostly below about 12%, no sharp cut-off; inactive = mostly above about 10%;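 also: 100% = mean of DMSO negative control wells on the same plate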). The settings on record: P. berghei liver stage in HepG2, luciferase luminescence, concentration not given here; parasite load remaining: stronger effect = lower value; viability: measured here: HepG2 viability without parasites.
The nature of experiment [8]: hESC survival regulators, cell-based (AID 493140).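 Also: cells exposed to compounds for four days before counting.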 The settings on record: human embryonic stem cell survival screen; stronger effect = higher value.
In experiment [9] the target is ATP-dependent translocase ABCB1 (Homo sapiens) (UniProt P08183). Briefly: MDR1 (ABCB1) efflux transporter inhibition, cell-based (AID 377; in the data active = fluorescence slope change above about 50%). The settings on record: MDR1-expressing cells, fluorescent substrate accumulation slope; stronger effect = higher value; concentration not given here.
Setting [10] is: stronger effect = lower value, cell number ratio, induced over uninduced.
Where [11] appears, read: measured here: relative caspase fold change +Dox/-Dox.
Setting [12] is: measured here: total cells with miR-34 induction, stronger effect = lower value.
The mark [13] stands for this setting: measured here: total cells without miR-34 induction.

As a reminder, the inhibition is the drop in the measured response relative to a control, in per cent. Broadly, the viability is a read-out of living cells in per cent, often relative to untreated cells.

Sequence of ATP-dependent translocase ABCB1 (Homo sapiens) (P08183 whole entry, looked up): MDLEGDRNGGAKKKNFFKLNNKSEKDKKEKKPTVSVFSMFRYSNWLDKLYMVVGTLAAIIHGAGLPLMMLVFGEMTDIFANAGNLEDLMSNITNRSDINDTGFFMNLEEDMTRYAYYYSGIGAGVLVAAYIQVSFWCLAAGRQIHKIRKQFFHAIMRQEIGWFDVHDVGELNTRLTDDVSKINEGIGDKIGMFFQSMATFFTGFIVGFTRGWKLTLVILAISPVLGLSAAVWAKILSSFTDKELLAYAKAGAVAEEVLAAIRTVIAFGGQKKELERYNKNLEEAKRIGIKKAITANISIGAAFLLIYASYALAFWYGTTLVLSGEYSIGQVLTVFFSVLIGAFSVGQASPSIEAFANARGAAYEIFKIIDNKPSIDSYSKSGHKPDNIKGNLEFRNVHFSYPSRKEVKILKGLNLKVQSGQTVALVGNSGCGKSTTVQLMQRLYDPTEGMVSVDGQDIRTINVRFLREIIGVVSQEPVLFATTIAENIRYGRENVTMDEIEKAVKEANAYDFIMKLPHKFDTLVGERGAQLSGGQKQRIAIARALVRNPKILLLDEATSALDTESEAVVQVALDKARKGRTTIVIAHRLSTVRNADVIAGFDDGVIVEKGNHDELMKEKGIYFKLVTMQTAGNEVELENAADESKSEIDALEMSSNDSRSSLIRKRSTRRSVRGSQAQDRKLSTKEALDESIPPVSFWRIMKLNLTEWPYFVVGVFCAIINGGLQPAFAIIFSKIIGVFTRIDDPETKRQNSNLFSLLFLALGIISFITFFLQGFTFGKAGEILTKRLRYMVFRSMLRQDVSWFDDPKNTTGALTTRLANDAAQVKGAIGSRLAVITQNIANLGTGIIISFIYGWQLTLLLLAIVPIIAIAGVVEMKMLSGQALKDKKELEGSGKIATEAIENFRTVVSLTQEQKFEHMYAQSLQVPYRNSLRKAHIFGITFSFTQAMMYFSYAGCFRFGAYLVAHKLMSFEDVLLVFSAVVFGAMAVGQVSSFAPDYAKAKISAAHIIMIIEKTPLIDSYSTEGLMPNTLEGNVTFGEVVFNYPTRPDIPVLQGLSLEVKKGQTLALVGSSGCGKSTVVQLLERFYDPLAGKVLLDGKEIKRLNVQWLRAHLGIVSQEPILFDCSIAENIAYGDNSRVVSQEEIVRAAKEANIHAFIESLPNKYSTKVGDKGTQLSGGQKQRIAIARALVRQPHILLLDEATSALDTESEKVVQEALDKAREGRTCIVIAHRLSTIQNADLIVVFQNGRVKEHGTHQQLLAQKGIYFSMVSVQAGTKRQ

In the case of `N[C@@H](CCCC(=O)O)C(=O)O`, the period change in [1] was 0.11 h (inactive). Also, the inhibition in experiment [2] was -1% (inactive). For the same molecule, in experiment [3], the fluorescence ratio (interference) was 0.9 (inactive). Further, the fold change in experiment [4] (setting [10]) is 1.05 (inactive); in [4] (setting [11]), 0.58. Also, the cell count in [4] (setting [12]) was 10400; in [4] (setting [13]) it was 9930. Further, in experiment [5], the outcome was inactive. The z-score in experiment [6] is 0.595 (inactive).
For `COc1cc(OC)c(/C=C2/C(=O)Nc3ccccc32)c(OC)c1`, the period change in experiment [1] was -0.54 h (inactive). The parasite load remaining in experiment [7] was 35.9% (inactive). Further, the viability in [7] was found to be 78.8%. Moreover, in experiment [2], the inhibition is -1% (inactive). Besides, the fluorescence ratio (interference) in experiment [3] was 1 (inactive). Further, the fold change is 1.2 (inactive) in [4] (setting [10]) and 0.628 in experiment [4] (setting [11]). Also, the cell count in experiment [4] (setting [12]) turned out to be 2100; in experiment [4] (setting [13]) it was 1750. In addition, in experiment [5], the result was inactive. Besides, the z-score in experiment [6] was -1.29 (inactive).
As for `Nc1nc2[nH]c(=O)cnc2c(=O)[nH]1`, the period change in experiment [1] was 0 h (inactive). Besides, the inhibition in experiment [2] is -5% (inactive). Moreover, the fluorescence ratio (interference) in experiment [3] is 1 (inactive). The figures for the fold change in experiment [4] (setting [10]) and in experiment [4] (setting [11]) were 1.09 (inactive) and 0.997, respectively. The figures for the cell count in [4] (setting [12]) and in [4] (setting [13]) were 10400 and 9560, respectively. Further, the outcome in experiment [5] was inactive. Also, in [6], the z-score is 0.655 (inactive).
For the molecule `COCCOc1cc2ncnc(Cl)c2cc1OCCOC`, the fold change was 1.03 (inactive) in experiment [4] (setting [10]) and 1.13 in experiment [4] (setting [11]). In addition, the figures for the cell count in experiment [4] (setting [12]) and in experiment [4] (setting [13]) were 9200 and 8960, respectively. Also, the call in [5] was inactive. In addition, in [6], the z-score was -0.675 (inactive).
Regarding `COC(=O)C(C)(N)Cc1ccc(O)cc1` (stereo unspecified), the period change in experiment [1] is -0.015 h (inactive). In experiment [2], the inhibition is -3% (inactive). Moreover, the fluorescence ratio (interference) in [3] was 1 (inactive). Further, the values for the fold change in experiment [4] (setting [10]) and in experiment [4] (setting [11]) were 1.04 (inactive) and 1.45, respectively. Moreover, the results for the cell count in experiment [4] (setting [12]) and in experiment [4] (setting [13]) were 10900 and 10400, respectively. In addition, the outcome in experiment [5] was inactive. Further, in experiment [6], the z-score is 0.39 (inactive).
On to `N#CC(C#N)=C(N)/C(C#N)=C/c1ccc(O)cc1`, for which the period change in [1] is -0.025 h (inactive). In addition, in [7], the parasite load remaining was 31.2% (inactive). Moreover, the viability in [7] was 70.9%. Further, the inhibition in experiment [2] is -2% (inactive). In [3], the fluorescence ratio (interference) is 1 (inactive). For the same molecule, the fold change in experiment [4] (setting [10]) is 0.894 (inactive); in experiment [4] (setting [11]), 1.36. Further, the cell count in [4] (setting [12]) was 8590; in experiment [4] (setting [13]), 9610. Further, the result in [5] was inactive. In addition, in experiment [6], the z-score is 0.29 (inactive).
Take `N=C(N)c1ccccc1`: the period change in experiment [1] is -0.055 h (inactive). Moreover, in experiment [2], the inhibition is -2% (inactive). Also, the fluorescence ratio (interference) in experiment [3] was 1 (inactive). The fold change in experiment [4] (setting [10]) was 1.03 (inactive); in [4] (setting [11]), 1.99. Besides, the cell count was 10800 in experiment [4] (setting [12]) and 10500 in experiment [4] (setting [13]). The call in experiment [5] was inactive. In [6], the z-score is 0.605 (inactive).
For `CS(=O)(=O)c1ccc(-n2nc(C(F)(F)F)cc2-c2ccc(F)cc2)cc1`, the fold change is 1.12 (inactive) in experiment [4] (setting [10]) and 0.872 in [4] (setting [11]). For the same molecule, the cell count in experiment [4] (setting [12]) amounted to 9270; in [4] (setting [13]), 8270. The molecule was classed as inactive in experiment [5]. Further, in [6], the z-score is 0.62 (inactive).
For the molecule `CC(=O)/C(C)=N/O`, the period change in [1] is 0.15 h (inactive). For the same molecule, the fold change in experiment [4] (setting [10]) is 0.97 (inactive); in experiment [4] (setting [11]) it was 2.72. Also, the cell count amounted to 9060 in [4] (setting [12]) and 9340 in [4] (setting [13]). For the same molecule, the molecule was classed as inactive in experiment [5]. The z-score in [6] is 0.485 (inactive).
Consider `CNCCNS(=O)(=O)c1cccc2cnccc12`, for which the period change in [1] was 0.23 h (inactive). In experiment [8], the survival was 194 (active). The parasite load remaining in experiment [7] was 51% (inactive). The viability in experiment [7] worked out at 111%. Moreover, in [2], the inhibition was -6% (inactive). The fluorescence ratio (interference) in experiment [3] was 0.9 (inactive). For the same molecule, the fold change was 1.05 (inactive) in experiment [4] (setting [10]) and 1.37 in experiment [4] (setting [11]). Further, the results for the cell count in experiment [4] (setting [12]) and in experiment [4] (setting [13]) were 10700 and 10200, respectively. Besides, the outcome in experiment [5] was inactive. Besides, the z-score in [6] was -0.89 (inactive).
In the case of `Nc1nc2c(nc(Br)n2C2OC3COP(=O)(O)O[C@@H]3C2O)c(=O)[nH]1` (stereo partly specified), the period change in [1] is -0.01 h (inactive). Besides, the inhibition in [2] was -2% (inactive). The fluorescence ratio (interference) in [3] was 1 (inactive). Moreover, the results for the fold change in experiment [4] (setting [10]) and in experiment [4] (setting [11]) were 1.05 (inactive) and 1.74, respectively. For the same molecule, the cell count in [4] (setting [12]) was 10000; in [4] (setting [13]), 9530. For the same molecule, the result in experiment [5] was inactive. The z-score in [6] is 0.555 (inactive).
With `Cc1ccccc1/C=C/C1=NCCN1`, the period change in [1] is -0.13 h (inactive). Also, the inhibition in experiment [2] was -5% (inactive). Moreover, the fluorescence ratio (interference) in experiment [3] is 1 (inactive). Besides, the fold change in experiment [4] (setting [10]) is 1.01 (inactive); in [4] (setting [11]), 0.996. The cell count amounted to 7710 in experiment [4] (setting [12]) and 7640 in [4] (setting [13]). Besides, the molecule was called inactive in [5]. Also, the z-score in [6] was -1.06 (inactive).
In the case of `NCCS(=O)O`, the period change in experiment [1] was 0.035 h (inactive). In experiment [2], the inhibition was -3% (inactive). In addition, in experiment [3], the fluorescence ratio (interference) is 1 (inactive). Also, the fold change in experiment [4] (setting [10]) was 1 (inactive); in experiment [4] (setting [11]), 0.978. Besides, the cell count in experiment [4] (setting [12]) turned out to be 10600; in experiment [4] (setting [13]), 10500. Besides, in [5], the call was inactive. Moreover, the z-score in experiment [6] is 0.415 (inactive).
Turning to `Brc1ccc([C@H]2CN3CCSC3=N2)cc1`, the period change in experiment [1] was -0.16 h (inactive). In [8], the survival is 79.5 (inactive). The inhibition in [2] is 0% (inactive). The fluorescence ratio (interference) in experiment [3] is 0.9 (inactive). Further, the fold change in experiment [4] (setting [10]) is 1.04 (inactive); in experiment [4] (setting [11]) it was 1.3. The figures for the cell count in experiment [4] (setting [12]) and in experiment [4] (setting [13]) were 9880 and 9490, respectively. The molecule was called inactive in experiment [5]. Besides, in experiment [6], the z-score is 0.145 (inactive).
Regarding `C[C@H]1CC2C3CCC4=CC(=O)C=C[C@]4(C)[C@@]3(Cl)[C@@H](O)C[C@]2(C)[C@@]1(O)C(=O)CO` (stereo partly specified), the period change in experiment [1] was -0.07 h (inactive). In [2], the inhibition is -3% (inactive). Moreover, the fluorescence ratio (interference) in experiment [3] was 1 (inactive). In addition, the fold change is 0.918 (inactive) in experiment [4] (setting [10]) and 1.96 in experiment [4] (setting [11]). Moreover, the cell count in experiment [4] (setting [12]) turned out to be 7200; in experiment [4] (setting [13]), 7840. In addition, the outcome in experiment [5] was inactive. The z-score in experiment [6] was 1.25 (inactive).
With `COc1ccccc1CNCCCCCCNCCCCCCCCNCCCCCCNCc1ccccc1OC`, the period change in experiment [1] was 0.295 h (inactive). The inhibition in experiment [2] is 11% (inactive). The fluorescence ratio (interference) in experiment [3] was 1 (inactive). Moreover, the fold change in experiment [4] (setting [10]) is 1.1 (inactive); in [4] (setting [11]) it was 0.839. The cell count in experiment [4] (setting [12]) was found to be 8650; in [4] (setting [13]), 7890. Further, the call in experiment [5] was inactive. Moreover, the z-score in experiment [6] was -1.19 (inactive).
In the case of `COc1ccc(C(=O)/C(Cc2cc(OC)c(OC)c(OC)c2)=C(\C(=O)O)c2ccc3c(c2)OCO3)cc1`, the fold change in [4] (setting [10]) is 1.31 (inactive); in experiment [4] (setting [11]), 1.24. The cell count in experiment [4] (setting [12]) was 3900; in [4] (setting [13]) it was 2980. In addition, the molecule was classed as inactive in [5]. Moreover, the z-score in [6] was -1.33 (inactive).
Turning to `CN(CCCOc1ccc(Cc2ccccc2)cc1)CCC(=O)O`, the fold change in experiment [4] (setting [10]) was 0.994 (inactive); in [4] (setting [11]) it was 1.84. In addition, the figures for the cell count in experiment [4] (setting [12]) and in [4] (setting [13]) were 9930 and 9990, respectively. For the same molecule, the call in experiment [5] was inactive. Besides, the z-score in [6] is 0.275 (inactive).
Turning to `S=C(Nc1ccccc1)Nc1nccs1`, the fluorescence slope change in [9] was 65.3% (active). Besides, the period change in experiment [1] is 0.02 h (inactive). Moreover, in experiment [2], the inhibition was -3% (inactive). In [3], the fluorescence ratio (interference) was 1 (inactive). Further, the fold change in [4] (setting [10]) was 1.08 (inactive); in experiment [4] (setting [11]), 0.629. Besides, the cell count in [4] (setting [12]) turned out to be 6230; in experiment [4] (setting [13]) it was 5760. Also, the call in experiment [5] was inactive. For the same molecule, the z-score in [6] was -1.19 (inactive).
